Molecules are shown by their SMILES. Values joined by “and” are separate entries in the source; they are usually repeats but may differ in a detail not shown here. Identical values can stand only once. The whole screen tested about 340,000 compounds, of which about 2,300 (0.68%) were called active. Cut-off read from the data, not from the text of the source: active = growth rescue above about 28% (passing the limit was not always enough); inconclusive = no clear call, values can overlap the other calls. What follows is part of a selection rich in actives, with near analogues and random picks from the rest.

The assay can be described thus: rescue of yeast from PfHsp40 toxicity, primary screen, S. cerevisiae, ATP luminescence (AID 504582).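 Note: yeast W303a lacking pdr1 and pdr3 grown in galactose medium; growth measured after three days at 30 °C.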 The following applies: S. cerevisiae expressing PfHsp40, growth rescue, at 12.5 µM, hits give high values.
Consider `CC1=C(C)CC(C(=O)NNC(=O)c2ccccc2O)C(C(=O)O)C1` (configuration not stated), for which the growth rescue was 1.17% (inactive). The result for `CN(C)C=NC(=O)c1cccn1-c1ncc(C(F)(F)F)cc1Cl` reads -0.737% (inactive). The result for `Cc1c(C(=O)N2CCCC2)c(S(=O)(=O)NCC(C)c2ccccc2)c(C)n1C` (configuration not stated) reads -0.332% (inactive); that for `COC(=O)C1(C)NC(c2ccccc2OC)C2C(=O)N(c3ccccc3)C(=O)C21` (configuration not stated), -1.44% (inactive). The result for `Cc1onc(-c2ccccc2)c1C(=O)Nc1ccccc1C#N` reads -0.716% (inactive) and 0.99% (inactive); that for `CC(=O)Oc1ccc(C)cc1N1C(=O)c2ccc(C(=O)O)cc2C1=O`, 103% (active); that for `Cc1ccc(-c2nn(C(C)(C)C)c3ncnc(N)c23)cc1`, 263% (active).

Take `NS(=O)(=O)c1ccc(CCNC(=O)c2ccc(Cl)c(S(=O)(=O)N3CCCCCC3)c2)cc1`: the growth rescue is 0.571% (inactive). The result for `O=C(Nc1ccc2ccccc2c1[N+](=O)[O-])c1ccccc1` reads 0.461% (inactive); that for `CC(Oc1cccc(NC(=O)c2cccs2)c1)C(=O)c1ccccc1` (configuration not stated), 3.27% (inactive); that for `O=C(OCc1ccc(-c2ccccc2)cc1)c1cccc(O)c1`, 179% (active).

Turning to `CSCCC(NC(=O)COc1ccccc1)C(=O)OCCOc1ccc(Br)cc1` (configuration not stated), the growth rescue was -0.924% (inactive).

With `O=C1C(C=NCC2CCCO2)=C(O)c2ccccc21` (configuration not stated), the growth rescue is 0.444% (inactive).

For the compound `COc1ccccc1/C=N/N1CCN(Cc2ccccc2Cl)CC1`, the growth rescue was -1.43% (inactive). In the case of `COc1cccc(-n2c(=S)sc3c(=O)n(-c4ccccc4C)c(SCC(=O)O)nc32)c1`, the growth rescue is -1.96% (inactive).

As to `Oc1c(CN2CCCC2)cc(COCc2ccccc2)c2cccnc12`, the growth rescue is 281% (active). The result for `Cc1ccc2c(c1)N(CC(=O)NCCCN1CCCCC1)C(=O)c1cccnc1O2` reads -0.596% (inactive); that for `Cc1cc(C(=O)CC#N)c(C)n1CC(F)(F)F`, 0.147% (inactive); that for `COc1ccc(NS(=O)(=O)c2ccc(NC(=S)NC(=O)/C=C/c3ccc(C)cc3)cc2)nn1`, -1.55% (inactive).

On to `CCOC(=O)N1CCN(C(=O)C(=O)Nc2sc3c(c2C#N)CC(C)(C)OC3)CC1`, for which the growth rescue is -1.13% (inactive). Under `CCCCNc1c(-c2cccc(Sc3ccc(OC)cc3)c2)nc2ccccn12` stands 310% (active); under `COc1cc(C)cc(CN2CCC(Cc3ccccc3)CC2)c1O`, 0.509% (inactive); under `CCOc1ccc(NS(=O)(=O)c2ccc(C)c(C(N)=O)c2)cc1`, -1.27% (inactive).

For the compound `Cc1ccc(OCC(O)CN2CCN(CC(O)COc3ccc(C)cc3Cl)CC2)c(Cl)c1` (configuration not stated), the growth rescue is 65.8% (active). Under `CCc1cc2c(=O)c(-c3ccon3)c(N)oc2cc1OC` stands -0.783% (inactive). As to `CCN(CC)C(=O)C1CCC(C)(C(=O)O)C1(C)C` (configuration not stated), the growth rescue was 1.46% (inactive). Under `CCCS(=O)(=O)N1CCN=C1SCc1cccc(F)c1` stands 0.879% (inactive). As for `CCN(C(=O)C1CCCN(c2nc(-c3ccc(OC)cc3)no2)C1)c1ccc(OC)cc1` (configuration not stated), the growth rescue is 61.7% (active). For `COC(=O)C1CCCCN1C(=O)c1ccc(OC2CCN(C(C)=O)CC2)c(OC)c1` (configuration not stated), the growth rescue was 1.77% (inactive). The result for `CC(C)C[C@@H](COc1ccccc1)N1CCN(CC(C)C)CCC1=O` reads 0.09% (inactive).

Regarding `N#Cc1ccc(C(=O)OCC(=O)NC(=O)NC2CCCCC2)cc1`, the growth rescue is 0.27% (inactive). With `COc1ccccc1NC(=S)N1CCN(C(c2ccccc2)c2ccccc2)CC1`, the growth rescue was -0.67% (inactive). Under `O=S(=O)(NC1CCCCC1N1CCCCC1)c1ccc(Cl)cc1` (configuration not stated) stands 1.55% (inactive); under `CCC(C(=O)OC)n1cnc2scc(-c3ccc(C)cc3)c2c1=O` (configuration not stated), 49.2% (active); under `CSc1sc(C(=O)NC(=O)NCc2cccnc2)c(C)c1-c1ccon1`, -0.426% (inactive). For the compound `Cc1cc(N=Nc2ccc3ccccc3c2)ccc1O`, the growth rescue was 91.3% (active). As for `O=C(N/N=C/c1ccc(Cl)c(Cl)c1)c1ccc2nc[nH]c2c1`, the growth rescue was 0.517% (inactive).

Consider `Cc1nn(C)cc1C(=O)Nc1ccccc1Br`, for which the growth rescue is 0.045% (inactive).

As to `CCOc1ccccc1Oc1cn[nH]c1-c1ccc(OC)cc1O`, the growth rescue was 125% (active). For `Cc1c(NC(=O)C(C)Oc2cccc(Cl)c2)c(=O)n(-c2ccccc2)n1C` (configuration not stated), the growth rescue is 0.003% (inactive).

As to `CCOC(=O)N1CCN(CC(=O)n2c(C)c(C)c3ccccc32)CC1`, the growth rescue was 1.25% (inactive).

As to `Oc1ccccc1C1=NN(c2ccccc2)C(c2ccccc2)C1` (configuration not stated), the growth rescue is 134% (active). For `O=C(COC(=O)c1ccc([N+](=O)[O-])o1)NC12CC3CC(CC(C3)C1)C2`, the growth rescue was 364% (active). Under `CC1CCCN(CC(O)COCc2ccccc2)C1` (configuration not stated) stands -0.272% (inactive).

Consider `CCCc1ccc(OCC(=O)NNC(=S)NC(=O)c2ccco2)cc1`, for which the growth rescue was 58% (active). Under `CC1=CC(C)(C)N(C(=O)CSc2nccn2C)c2cc(C)ccc21` stands -0.0285% (inactive); under `CCOc1ccc(C(CC(=O)O)NC(=O)Cc2ccccc2)cc1OC` (configuration not stated), -0.249% (inactive).

In the case of `CN(Cc1ccc(F)cc1)C(=O)CN1C(=O)c2ccccc2S1(=O)=O`, the growth rescue was -1.04% (inactive). As for `O=C(O)c1cc2ccccc2c(=O)s1`, the growth rescue is -1.29% (inactive).

For the compound `CCCCCC(O)c1cccc(OCc2ccc3ccccc3n2)c1` (configuration not stated), the growth rescue is 57.6% (active). The result for `COc1ccc(-c2cc(=O)oc3cc(OC(C)C(=O)Nc4ccc(CN5CCOCC5)cc4)ccc23)cc1` (configuration not stated) reads 0.401% (inactive); that for `O=C(OCC(=O)c1cccs1)c1ccc([N+](=O)[O-])o1`, -1.26% (inactive); that for `Cc1cccc(CCNS(=O)(=O)c2ccc(S(=O)(=O)NC3CCCC3)cc2)c1`, 0.473% (inactive). The result for `Cn1cc(Cl)c(C(=O)NNC(=S)Nc2cccc(Cl)c2)n1` reads -0.14% (inactive); that for `CCCCCCCCCCCCn1ccc(=N)cc1`, 174% (active); that for `COc1ccc(CNC(=O)COC(=O)c2sccc2C)cc1OC`, -0.071% (inactive). As to `CC(C)(C)NC(=O)C(c1ccc(Cl)cc1)N(CCO)C(=O)c1snc(C(N)=O)c1N` (configuration not stated), the growth rescue was -0.519% (inactive). The result for `c1ccc(-c2nccc(-c3ccc(-n4cnc5ccccc54)cc3)n2)nc1` reads 3.45% (inactive); that for `O=S(=O)(NCCCc1ccccc1)c1ccc(Br)cc1`, 7.99% (inactive); that for `COc1ccccc1C1CCN(C(=S)Nc2ccc(Br)cc2)CC1`, 41.2% (active). The result for `O=S(=O)(c1ccc(OCC(O)CN2CCN(c3ccccc3Cl)CC2)cc1)N1CCOCC1` (configuration not stated) reads 2.31% (inactive); that for `COc1ccc(NS(=O)(=O)c2cc(NC(=O)c3ccc(S(=O)(=O)N(C)C)cc3)ccc2N2CCOCC2)cc1`, 0.23% (inactive). Under `COc1cc(NC(=O)COc2ccccc2Cl)ccc1NC(=O)C(C)C` stands 1.17% (inactive); under `O=C(Nc1ccc(OC(F)(F)F)cc1)c1ccc2c(c1)no[n+]2[O-]`, 178% (active).

As to `O=C(c1cn(-c2ccccc2)nc1-c1cccnc1)N1CCN(S(=O)(=O)c2ccccc2F)CC1`, the growth rescue is -0.533% (inactive). Turning to `CC(=O)C(C)n1cnc2scc(-c3ccc(C)cc3)c2c1=O` (configuration not stated), the growth rescue was 0.285% (inactive). The result for `Cc1nn(Cc2ccc(Cl)cc2)c(Cl)c1/C=N/NC(=O)CNc1ccccc1F` reads -0.219% (inactive); that for `O=c1oc2ccccc2cc1-c1csc(Nc2ccc(O)cc2)n1`, 77.4% (active).

Consider `CCc1ccc(OCC(=O)OCC(=O)c2c(N)n(C)c(=O)n(C)c2=O)cc1`, for which the growth rescue was 1.51% (inactive).

Consider `O=S(=O)(c1cccc2nonc12)N1CCN(c2cccc(Cl)c2)CC1`, for which the growth rescue is 1.52% (inactive). Consider `O=C(NCC1COc2ccccc2O1)C1(c2ccccc2)CCCC1` (configuration not stated), for which the growth rescue was 2.05% (inactive). For the compound `COc1ccc(NC(=O)N2CCCC2C(=O)NCc2ccccc2Cl)cc1` (configuration not stated), the growth rescue is -2.16% (inactive).

On to `COc1ccc(S(=O)(=O)n2nc(C)c(S(=O)(=O)N3CCOCC3)c2C)cc1`, for which the growth rescue was 0.381% (inactive). Take `C#CCOCCOCCOCCNc1nc(N2CCN(C(=O)[C@H](C(C)C)n3cc(CCO)nn3)CC2)nc(N2CCN(C(=O)[C@H](C(C)C)n3cc(CCO)nn3)CC2)n1`: the growth rescue is -2.28% (inactive).

As to `Cc1cccc(C)c1NC(=O)CCCSc1nnc(-c2ccco2)n1-c1ccccc1`, the growth rescue is 0.934% (inactive).

Take `COc1ccc(OC)c(NC(=O)c2ccc3c(c2)C(=O)N(c2ccc(OC(C)=O)cc2)C3=O)c1`: the growth rescue is -0.414% (inactive). With `O=C1CN(C(=O)c2cc(F)cc(F)c2)c2ccccc2N1`, the growth rescue was -0.198% (inactive).

As for `N#CCc1ccc(NC(=O)c2ccccc2C(=O)Nc2ccc(CC#N)cc2)cc1`, the growth rescue was -0.068% (inactive). On to `Nc1[nH]c(=S)nc2nc(-c3ccccc3)c(-c3ccccc3)nc12`, for which the growth rescue is 38.7% (active). Turning to `COc1ccccc1/C=N\Nc1cc(C)nc(-n2nc(C)cc2C)n1`, the growth rescue is 143% (active). The result for `Cc1c(C(=O)Nc2ccccn2)oc2ccc(Br)cc12` reads -0.794% (inactive); that for `Cc1ccc2[nH]c(C)c(CCNC(=O)NC3CCCCC3)c2c1`, -0.354% (inactive). The result for `CN(CCOc1ccc(Br)cc1)CC(=O)Nc1cccc(S(=O)(=O)NC2=NCCC2)c1` reads -0.17% (inactive); that for `Cc1ccc(NC(=O)CN(C)C(=O)COC(=O)C(C)(C)Oc2ccc(Cl)cc2)cc1`, -0.952% (inactive). As to `Cc1c(C(=O)N(C)CCc2cnn(C)c2)oc2c(F)cccc12`, the growth rescue is 6.8% (inactive). In the case of `O=C(NCCCn1ccnc1)c1cc(-c2ccccc2)on1`, the growth rescue was -0.876% (inactive). Under `COc1ccc(-n2cnc3cc(C(=O)NC4CCCC4)ccc32)cc1` stands 3.16% (inactive). Turning to `OC(COc1ccc(F)cc1Cl)CN1CCc2ccccc2C1` (configuration not stated), the growth rescue is 0.0845% (inactive). `O=C(OCC(=O)c1c[nH]c2ccccc12)c1cccc(O)c1`: the growth rescue was -0.5% (inactive). For `O=S(=O)(c1cccc(Cn2nnc(-c3ccc(F)cc3)n2)c1)N1CCOCC1`, the growth rescue was 1.33% (inactive). Under `O=C(CSc1ccc(-c2ccc(-n3cccn3)cc2)nn1)Nc1ccc([N+](=O)[O-])cc1` stands 0.191% (inactive); under `O=C1/C(=C/c2coc3ccc(O)cc3c2=O)SC(=S)N1c1ccccc1`, -0.334% (inactive).

The record behind these values is PubChem BioAssay AID504582 (Broad Institute, 2011).
